# Cy5 interf NS3h: Cy5 fluorescence quenchers or enhancers, artefact control for HCV NS3 helicase inhibitor project, biochemical, ChemBridge library, Cy5 readout; Cy5-dT15 DNA with NS3h, fluorescence interference; actives lie on both sides; signal over control mean, under 1 quenches; fluorescence interference ratio at 100 µM; 16,000 compounds, 6% hits;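 active means compound fluorescence over control fluorescence at most 0.8, a quencher, or at least a set upper limit, an enhancer; inactive means ratio between 0.8 and the set upper limit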
# NS3h inh CB: HCV NS3 helicase inhibitors, primary screen, biochemical, fluorescence polarization, ChemBridge library; AID 687043, 2013; 16,000 compounds, 1.6% hits; Hepatitis C virus NS3 helicase; NS3h Cy5-dT15 DNA binding; inhibition, % at 100 µM;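 active means inhibition above the average over every tested compound plus 3 SD, cut at about 40% in these data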
# * = called active by the depositor. An excerpt weighted towards active compounds, which were near 7.6% of everything screened.
SMILES,Cy5 interf NS3h,NS3h inh CB
Cc1ccc(N2C(=O)c3ccc(C(=O)Nc4ccc(O)cc4)cc3C2=O)cc1C,1.01,-5.8
COc1ccc(S(=O)(=O)N2CCN(Cc3cccc(OC)c3)CC2)cc1,0.94,11.8
CCCC(C)NC(=O)c1c(Cl)cccc1Cl (configuration not stated),1.09,10.7
Cc1ccc(C(=O)CCNc2ccc(I)cc2)o1,1.01,2.9
COC(=O)c1cc(C(=O)Nc2ccccc2C(N)=O)cc([N+](=O)[O-])c1,0.959,5.7
COC(=O)C1=C(C)NC(=S)N(C(C)=O)C1c1ccc(Cl)cc1 (configuration not stated),0.967,6.1
COc1ccc(CN2CCN(Cc3ccccc3OC)CC2)c(OC)c1,1.1,-8.1
Cc1c(Br)c(C(F)(F)F)nn1CC(=O)N(C)c1ccccc1,0.55*,6.8
CC(=O)N(/C=C1\Sc2ccccc2C1=O)c1ccc(C)cc1,1.1,7.8
CN1C(=O)/C(=C\c2ccc3c(c2)OCO3)OC1=S,1.13,10.9
CCN(CC)c1ccc(/C=C2\C(=O)NC(=O)N(c3cccc(C)c3)C2=O)c(OC)c1,1.31*,12.6
COc1ccc(/C=C/C(=O)N2CCCCCC2)cc1Br,0.957,2.7
O=C(c1c(Cl)cccc1Cl)N(Cc1ccccc1)c1ccccn1,0.914,8.7
COc1ccc(/C=C/C(=O)N2CCOCC2)cc1OC,0.626*,12.4
COc1cccc(CN2CCN(S(C)(=O)=O)CC2)c1OC,0.645*,3.1
COc1cc(OC)cc(C(=O)N2CCN(C3CCC(c4ccccc4)CC3)CC2)c1 (configuration not stated),0.817,12.8
COc1cccc(OCCOc2cccc(/C=C3/SC(=S)NC3=O)c2)c1,0.915,19.9
COc1cc(/C=C/c2[nH]c(=O)[nH]c(=O)c2[N+](=O)[O-])cc(Br)c1OCc1ccccc1,1.08,12.6
O=C(Nc1cccc(C(F)(F)F)c1)C1CN(S(=O)(=O)c2ccccc2)CCN1S(=O)(=O)c1ccccc1 (configuration not stated),1.01,-0.7
Cc1ccc(N2C(=O)CC(NCCc3ccccc3Cl)C2=O)cc1 (configuration not stated),1.13,5.3
CCN1C(=O)/C(=C\c2cn(-c3ccccc3)nc2-c2ccc(Cl)cc2)SC1=S,1.11,0.3
COc1ccc(N)cc1-n1c(C)ccc1C,0.405*,3.7
COc1ccc(-n2nc3cc(C)c(NC(=O)c4cccc(Br)c4)cc3n2)cc1,1.02,8.7
O=C(COc1cccc2ccccc12)Nc1ccc2c(c1)OCCO2,0.682*,25.8
O=[N+]([O-])c1cccc(-c2ccc(CO)o2)c1,0.951,-2.8
SMILES,Cy5 interf NS3h,NS3h inh CB
Cc1cc(=O)n2[nH]c(-c3cccs3)cc2n1,1.07,1.2
COc1ccc(NC(=O)CN(c2ccc(C(C)C)cc2)S(=O)(=O)c2ccccc2)cc1,0.951,8.7
CC(=O)Nc1cccc(-c2nc3ccccc3s2)c1,1.1,4.5
CS(=O)(=O)N(CC(=O)N(Cc1ccccc1)Cc1ccccc1)c1ccc(Cl)cc1,0.68*,24.9
O=C(/C=C/c1ccccc1)Nc1ccccc1I,0.959,12.0
O=C(Nc1ccc(Oc2ccccc2)cc1)C(F)(F)F,0.783*,13.7
Cc1cccc(Nc2cc(C)c(C#N)c3nc4ccccc4n23)c1,1.05,3.5
CC(=O)c1ccc(-c2ccc(/C=C3/SC(=S)N(c4ccccc4)C3=O)o2)cc1,0.811,3.0
COc1ccc(NC(=O)COc2ccc3ccccc3c2)c([N+](=O)[O-])c1,1.09,2.2
COc1cc(/C=C2\C(=O)NC(=S)N(c3ccc(Cl)cc3)C2=O)ccc1OCc1ccc(C(=O)O)cc1,1.04,8.8
O=C(Nc1nccs1)c1cccc(NC(=O)c2cccs2)c1,0.709*,32.1
O=C(Nc1nc2ccccc2s1)c1ccc(-c2ccccc2)cc1,0.526*,34.8
O=C(O)CCC(=O)Nc1ccc(S(=O)(=O)N2CCCCCC2)cc1,0.948,-5.5
CC(=O)c1ccc(Oc2ccc([N+](=O)[O-])cc2)cc1,0.638*,9.6
CC(C)(C)CC(C)(C)N=C1NS(=O)(=O)c2cc([N+](=O)[O-])ccc21,0.613*,3.1
CC(=O)NC(CCC(=O)OCc1ccccc1)C(=O)Nc1ccc(C)cc1 (configuration not stated),1.03,-1.9
C=CCN(CC=C)Cn1[nH]c(=O)ccc1=O,0.755*,15.0
COc1ccc(C(=O)NCC(C)c2ccccc2)cc1OC (configuration not stated),1.07,9.7
COc1cccc(CN2CCN(Cc3ccc(Br)cc3)CC2)c1OC,0.924,-10.1
CC(C)c1ccc(/C=C2\SC(=S)N(C3CCS(=O)(=O)C3)C2=O)cc1 (configuration not stated),0.949,-0.7
CCOC(=O)Cc1nnc(Nc2ccc(Nc3nnc(CC(=O)OCC)c4ccccc34)cc2)c2ccccc12,1.01,14.7
O=C(O)CCC(=O)Nc1ccc2nn(-c3ccccc3)nc2c1,1.01,3.0
COc1cc(/C=C2/C(=O)N(c3ccc(Cl)c(Cl)c3)N=C2C)ccc1OC(C)=O,0.807,9.6
O=c1[nH]c2ccc(Cl)cc2c(-c2ccccc2)c1C1=NOC(c2ccccc2)C1 (configuration not stated),0.989,-0.7
O=C(/C=C\c1ccccc1)Nc1ccc2c3c(cccc13)CC2,0.732*,23.1
SMILES,Cy5 interf NS3h,NS3h inh CB
COc1cccc(CCNC2CC(=O)N(c3ccc(C)cc3)C2=O)c1 (configuration not stated),1.14,-1.3
NS(=O)(=O)c1ccc(CNC(=O)c2ccccc2Br)cc1,0.976,0.3
CC(=O)Nc1ccc(C(=O)Nc2ccc([N+](=O)[O-])cc2)cc1,0.742*,-4.0
O=C1NC(=O)N(c2cccc(Cl)c2)C(=O)/C1=C/c1ccc(O)c(Cl)c1,0.991,11.9
Cc1cc([N+](=O)[O-])ccc1-c1ccc(C(=O)Nc2ccc(Cl)cn2)o1,0.765*,-13.9
O=C1C2C3C=CC(C3)C2C(=O)N1c1cccc(-c2nc3ccccc3c(=O)o2)c1 (configuration not stated),0.761*,15.0
O=C1N/C(=N/N=C\c2ccccc2)S/C1=C\c1ccccc1,1.11,-13.9
O=C1/C(=C/c2ccc(Br)o2)SC(=S)N1c1cccc(C(F)(F)F)c1,0.858,2.7
Cc1cccc(/C=C2/SC(=S)N(C)C2=O)c1,0.678*,5.0
O=P(O)(O)CP(=O)(c1ccccc1)c1ccccc1,0.755*,6.8
CN1C(=O)C2(N=C(C(=O)O)c3ccccc3N2C)c2ccccc21 (configuration not stated),0.816,7.9
O=C(Nc1ccc(S(=O)(=O)Nc2ncccn2)cc1)c1cccc(Br)c1,1.07,15.7
O=C(Nc1ccc(-c2cnc(-c3ccc(NC(=O)c4ccccc4)cc3)nc2)cc1)c1ccccc1,0.951,3.2
Cc1ccc2nc(-c3ccc([N+](=O)[O-])cc3)cn2c1,0.976,4.6
